Some test systems named below: NCI-H23 lung; NCI-H226 lung; NCI-H322M lung; HOP-62 NSCLC; NCI-H460 lung; A549/ATCC NSCLC; 786-0 renal; COLO 205 colon; DU-145 prostate; K-562 leukemia; MALME-3M melanoma; MDA-MB-231 breast; RXF 393 renal; SF-268 CNS; SF-295 CNS; SF-539 CNS; M14 melanoma; UACC-257 melanoma.
Assay in all cases: NCI-60 one-dose screen, 48 h (100 = growth as untreated, 0 = no growth, -100 = all killed)
What all share (details): 10 µM unless noted

These results are taken from PubChem BioAssay (NCI).

Molecules are shown by their SMILES. This is part of a sample that, as a whole, favours compounds with a hit. Of some 83,000 tested, about 20% had one in any assay.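 Testing used 96-well plates and a 48-hour single-concentration exposure. Example: -40 means 40% of the starting cells died.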 Unmarked numbers belong to inactive results. Activity calls are given as the source filed them. How the source made its calls: active means growth percent below 10; inactive means the rest.

For the compound `C=C[C@]1(C)C=C2C(=O)[C@@]3(O)OC[C@@]4(CCCC(C)(C)C43O)C2(O)C(O)C1` (stereo partly drawn), the growth with NCI-H23 lung was 80.1%; with NCI-H226 lung, 81.4%; in the assay on NCI-H322M lung, 108%; in the assay with HOP-62 NSCLC it was 107%; in the assay on NCI-H460 lung, 82.5%; with A549/ATCC NSCLC, 76.4%. Further, the growth is 38.2% in the assay on 786-0 renal; 9.48% (active) in the assay with COLO 205 colon; 60.2% in the assay on DU-145 prostate; 17.1% in the assay on K-562 leukemia; 5.18% (active) with MALME-3M melanoma; 98.3% in the assay on MDA-MB-231 breast. The growth is 21.4% in the assay on RXF 393 renal; 83.8% in the assay on SF-268 CNS; 113% in the assay with SF-295 CNS; 66.2% with SF-539 CNS; 9.03% (active) in the assay on M14 melanoma.
Regarding `COC(=O)CC(=O)C(=O)OC`, the growth with NCI-H23 lung is 103%; in the assay on NCI-H226 lung, 97.7%; in the assay with NCI-H322M lung, 107%; in the assay with HOP-62 NSCLC, 103%; with NCI-H460 lung, 104%; in the assay on A549/ATCC NSCLC, 104%. In addition, the growth is 95.2% in the assay with 786-0 renal; 114% with COLO 205 colon; 108% in the assay on DU-145 prostate; 101% in the assay on K-562 leukemia; 107% in the assay with MALME-3M melanoma; 115% with MDA-MB-231 breast. Also, the growth in the assay on RXF 393 renal is 104%; with SF-268 CNS, 97.4%; in the assay with SF-539 CNS, 102%; in the assay with UACC-257 melanoma, 102%; in the assay with M14 melanoma, 100%.
Regarding `N#CCc1ncc(-c2ccc(C(F)(F)F)cc2)c(NC2CCCCCC2)n1`, the growth in the assay on NCI-H23 lung was 25.7% [100 µM]; in the assay on NCI-H226 lung, 55.3% [100 µM]; with NCI-H322M lung it was 68.1% [100 µM]; with HOP-62 NSCLC, 71.7% [100 µM]; in the assay on NCI-H460 lung, 8.28% [100 µM] (active); in the assay on A549/ATCC NSCLC, 21.1% [100 µM]. Besides, the growth was 28.6% [100 µM] with 786-0 renal; 18.7% [100 µM] in the assay on COLO 205 colon; 28.5% [100 µM] in the assay on DU-145 prostate; 4.45% [100 µM] (active) in the assay with K-562 leukemia; 25.7% [100 µM] in the assay with MALME-3M melanoma; 37.4% [100 µM] with MDA-MB-231 breast. The growth with RXF 393 renal was 36.4% [100 µM]; in the assay with SF-268 CNS it was 30.5% [100 µM]; in the assay on SF-539 CNS it was 67.2% [100 µM]; with UACC-257 melanoma, 23.3% [100 µM]; in the assay on M14 melanoma it was 19% [100 µM].
Consider `COc1cc(/C(=C2/O[C@@H]([C@H]3COC(C)(C)O3)[C@H]3OC(C)(C)O[C@@H]23)c2ccc3c(c2)OCO3)cc(OC)c1OC`, for which the growth in the assay with NCI-H23 lung is 54%; with NCI-H226 lung, 102%; with NCI-H322M lung, 85.3%; with HOP-62 NSCLC it was 63.5%; in the assay with NCI-H460 lung, 57.3%; with A549/ATCC NSCLC, -14% (active). In addition, the growth was -6.92% (active) in the assay with 786-0 renal; 108% with COLO 205 colon; 60.2% in the assay with DU-145 prostate; 40.8% in the assay with K-562 leukemia; 29.1% with MALME-3M melanoma; 21.9% in the assay on MDA-MB-231 breast. The growth with SF-268 CNS is 72%; in the assay on SF-295 CNS, 76.1%; in the assay with SF-539 CNS it was 25.2%; with UACC-257 melanoma, 58.8%; with M14 melanoma it was 93.7%.
For the compound `COC(=O)c1cc(Nc2ccc(O)c3c2C(=O)c2c([N+](=O)[O-])ccc(O)c2C3=O)cc(C(=O)OC)c1`, the growth was -20.3% (active) in the assay on NCI-H23 lung; 82.5% with NCI-H226 lung; -2.32% (active) with NCI-H322M lung; 72.8% with HOP-62 NSCLC; 55.7% with NCI-H460 lung; -50.2% (active) in the assay with A549/ATCC NSCLC. Moreover, the growth in the assay on 786-0 renal is 88.7%; in the assay with COLO 205 colon, 12%; in the assay on DU-145 prostate it was -59.1% (active); in the assay with K-562 leukemia, 72.9%; with MALME-3M melanoma it was -51.1% (active); in the assay with MDA-MB-231 breast, 90.4%. The growth in the assay with RXF 393 renal was 51.9%; with SF-268 CNS, 55.1%; in the assay with SF-539 CNS it was 84%; in the assay with UACC-257 melanoma it was 12.1%; in the assay with M14 melanoma it was -66.5% (active).
As for `O=C(c1ccccc1)c1ccccc1-c1ccccc1`, the growth in the assay on NCI-H23 lung was 46.2%; in the assay with NCI-H226 lung, 71.8%; with NCI-H322M lung, 65.6%; in the assay on HOP-62 NSCLC it was 32.5%; in the assay on NCI-H460 lung, 15.1%; in the assay with A549/ATCC NSCLC, 38.3%. Besides, the growth is 37.8% in the assay with 786-0 renal; 22.6% with COLO 205 colon; 51.1% in the assay on DU-145 prostate; 14.5% with K-562 leukemia; 49.4% in the assay on MALME-3M melanoma; 42.1% with MDA-MB-231 breast. For the same compound, the growth with SF-268 CNS is 45.4%; in the assay with SF-295 CNS, 17.1%; in the assay with SF-539 CNS it was 20.4%; in the assay with UACC-257 melanoma, 55.4%; in the assay with M14 melanoma, 0.878% (active).
In the case of `CC(O)CCC(C)[N+](=O)[O-]` (stereo not drawn), the growth was 111% with NCI-H23 lung; 109% with NCI-H226 lung; 98.7% in the assay on NCI-H322M lung; 95.4% with HOP-62 NSCLC; 109% in the assay with NCI-H460 lung; 96.3% in the assay with A549/ATCC NSCLC. For the same compound, the growth was 101% with 786-0 renal; 111% in the assay with COLO 205 colon; 111% in the assay on DU-145 prostate; 99.9% with K-562 leukemia; 106% in the assay on MALME-3M melanoma; 110% with MDA-MB-231 breast. Moreover, the growth with RXF 393 renal was 119%; with SF-268 CNS, 104%; with SF-539 CNS it was 99%; with UACC-257 melanoma it was 102%; in the assay on M14 melanoma, 106%.
`CC#Cc1nc(Nc2cc(C)[nH]n2)c2ccccc2n1`: the growth is 2.12% [100 µM] (active) in the assay on NCI-H23 lung; -27.7% [100 µM] (active) with NCI-H226 lung; 9.12% [100 µM] (active) in the assay on NCI-H322M lung; -23.1% [100 µM] (active) in the assay with HOP-62 NSCLC; 3.75% [100 µM] (active) with NCI-H460 lung; 1.41% [100 µM] (active) in the assay on A549/ATCC NSCLC. Further, the growth with 786-0 renal is 7.19% [100 µM] (active); in the assay with COLO 205 colon, -100% [100 µM] (active); in the assay with DU-145 prostate, -4.22% [100 µM] (active); in the assay on K-562 leukemia, 9.48% [100 µM] (active); in the assay on MALME-3M melanoma it was -45.3% [100 µM] (active); in the assay with MDA-MB-231 breast, -34.5% [100 µM] (active). The growth in the assay with RXF 393 renal is -51% [100 µM] (active); in the assay with SF-268 CNS, -72.5% [100 µM] (active); in the assay with SF-539 CNS, 1.15% [100 µM] (active); in the assay on UACC-257 melanoma, -19.9% [100 µM] (active); in the assay on M14 melanoma, -27.3% [100 µM] (active).
Take `CCOC(=O)c1csc(-c2ccc(COC(=O)c3ccccc3)o2)n1`: the growth in the assay with NCI-H23 lung is 108%; in the assay on NCI-H226 lung it was 104%; in the assay on NCI-H322M lung, 93.2%; in the assay on HOP-62 NSCLC, 99.5%; in the assay with NCI-H460 lung it was 109%; in the assay with A549/ATCC NSCLC, 99.7%. Besides, the growth in the assay with 786-0 renal was 102%; with COLO 205 colon, 114%; in the assay with DU-145 prostate, 130%; in the assay with K-562 leukemia, 102%; in the assay on MALME-3M melanoma, 95.8%; in the assay on MDA-MB-231 breast, 107%. Also, the growth is 106% with RXF 393 renal; 118% in the assay with SF-268 CNS; 84.4% in the assay on SF-295 CNS; 107% in the assay on SF-539 CNS; 106% in the assay on M14 melanoma.
